Structures are written as SMILES. About 100 (5%) of roughly 2,000 compounds were called active. Rule as the data show it: active = z-score above about 2; inactive = the rest. Many of the other results were omitted from the sample, so actives are more common in it than they were.

Among the data in PubChem BioAssay AID1645838 (ICCB-Longwood Screening Facility, Harvard Medical School, 2021) are z-score, cell count and outcome values, retold here.

The nature of this assay: supercomplex reporter luminescence per Hoechst cell count – Hoechst nuclei count (AID 1645838).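 As to all read-outs here: control cybrid cells.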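 As to z-score: higher means more mitochondrial supercomplex formation.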 To be noted: Cells, luminescence/Hoechst cell count ratio; for z-score: stronger effect = higher value; for cell count: measured here: cell number, Hoechst nuclei count.
Setting [1] is: library stock concentration (final well concentration not given) 46 uM.
Where [2] appears, read: library stock concentration (final well concentration not given) 278 uM.
Where [3] appears, read: library stock concentration (final well concentration not given) 1.67 mM.
[4] abbreviates: library stock concentration (final well concentration not given) 10 mM.
[5] abbreviates: library stock concentration (final well concentration not given) 80 uM.
[6] abbreviates: library stock concentration (final well concentration not given) 400 uM.
[7] abbreviates: library stock concentration (final well concentration not given) 2 mM.

Take `O=C(O)CCC/C=C\CC1C(=O)C[C@@H](O)[C@@H]1/C=C/[C@@H](O)COc1ccccc1` (some centres not stated): the z-score was 0.988 (inactive) and the cell count is 5150.
For `CCN(CC)C(=O)CCC/C=C\C[C@@H]1[C@@H](/C=C/[C@@H](O)CCc2ccccc2)[C@H](O)C[C@@H]1O`, in that order: 0.309 (inactive) and 5000.
`CCCCCCCC/C=C\CCCCCCCCCCCC(N)=O`: the z-score is -0.128 (inactive) and the cell count worked out at 5640.
For `CCCCCCCCCCCCCCCCCC(=O)NCCO`, in that order: -0.675 (inactive) and 6070.
Take `O=C(C(=O)c1ccc(Cl)cc1)c1ccc(Cl)cc1`: the z-score under setting [1] was 0.501 (inactive), the z-score under setting [2] was 0.0434 (inactive), the z-score under setting [3] was 0.0353 (inactive) and the z-score under setting [4] is -0.186 (inactive). Besides, the cell count under setting [1] came out at 6500, the cell count under setting [2] came to 6290, the cell count under setting [3] was 6800 and the cell count under setting [4] was found to be 6380.
For the molecule `NC(=NCC[C@H](N)C(=O)O)NO`, the z-score was -0.121 (inactive) and the cell count is 4620.
As for `CCN(CC)c1ccc(C=NNC(=O)c2ccc(O)cc2)cc1`, the z-score by setting is: under setting [1], -0.275 (inactive); under setting [2], -0.201 (inactive); under setting [3], -0.4 (inactive); under setting [4], 2.2 (active). For the same molecule, the cell count is 6830 under setting [1], 6590 under setting [2], 6690 under setting [3] and 3360 under setting [4].
Consider `CCCCC/C=C\C/C=C\C/C=C\C/C=C\CCCCNC(=O)c1ccc(O)cc1`, for which the z-score was -0.229 (inactive) and the cell count was found to be 5700.
For the molecule `CCC(=C(CC)c1ccc(O)cc1)c1ccc(O)cc1`, the z-score by setting is: under setting [5], 0.303 (inactive); under setting [6], 0.161 (inactive); under setting [7], -0.198 (inactive); under setting [4], -1.11 (inactive). Also, the cell count under setting [5] came out at 5780, the cell count under setting [6] came to 5910, the cell count under setting [7] is 5930 and the cell count under setting [4] was determined as 5450.
On to `CC(OC1OCCN(Cc2n[nH]c(=O)[nH]2)C1c1ccc(F)cc1)c1cc(C(F)(F)F)cc(C(F)(F)F)c1` (configuration not stated), for which the z-score is -0.483 (inactive) under setting [5], -0.157 (inactive) under setting [6], -0.324 (inactive) under setting [7] and 1.44 (inactive) under setting [4]. For the same molecule, the cell count was found to be 5120 under setting [5], 5200 under setting [6], 4790 under setting [7] and 2820 under setting [4].
As to `CCCCCCCC/C=C\CCCCCCCC(=O)N[C@@H](CO)C(=O)O`, the z-score was 0.0618 (inactive) and the cell count was 5160.
In the same order, the values of `Cc1nnsc1C(=O)Nc1ccc(-n2nc(C(F)(F)F)cc2C(F)(F)F)cc1` are 0.284 (inactive) and 4970.
Consider `NCC(=O)Nc1ccc(-n2nc(C(F)(F)F)cc2-c2ccc3c(ccc4ccccc43)c2)cc1`, for which, where the note is “library stock 10 mM”, the outcome is “inactive; censored for cell count”. Moreover, the z-score is -0.354 (inactive) under setting [5], -0.201 (inactive) under setting [6] and 4.63 (active) under setting [7]. The cell count is 6120 under setting [5], 5230 under setting [6] and 2710 under setting [7].
As for `CCCCCCCCCCCCCCC(=O)NCCO`, the z-score reads like this: under setting [1], -0.0121 (inactive); under setting [2], 0.19 (inactive); under setting [3], -0.219 (inactive); under setting [4], 0.291 (inactive). In addition, the cell count is, setting by setting: under setting [1], 6780; under setting [2], 6410; under setting [3], 7210; under setting [4], 6620.
Consider `CC(=O)c1cccc(NC(=O)CN2CCc3cc4c(cc3C2)OCCCO4)c1`, for which the z-score under setting [5] is 0.0242 (inactive), the z-score under setting [6] was 0.451 (inactive), the z-score under setting [7] is -0.169 (inactive) and the z-score under setting [4] is 0.0588 (inactive). The cell count by setting is: under setting [5], 4960; under setting [6], 4830; under setting [7], 4760; under setting [4], 4740.
As to `COc1cc2c(NC3CCN(C(C)C)CC3)nc(C3CCCCC3)nc2cc1OCCCN1CCCC1`, the z-score is -0.551 (inactive) under setting [1], -0.34 (inactive) under setting [2], -0.454 (inactive) under setting [3] and 0.796 (inactive) under setting [4]. In addition, the cell count under setting [1] turned out to be 6710, the cell count under setting [2] was determined as 5680, the cell count under setting [3] is 6450 and the cell count under setting [4] is 1730.
In the case of `COc1cc2c(NC3CCN(CC4CCCCC4)CC3)nc(N3CCCN(C(C)C)CC3)nc2cc1OCCCN1CCCCC1`, the outcome (library stock 10 mM) was “inactive; censored for cell count”. In addition, the z-score reads like this: under setting [5], -0.365 (inactive); under setting [6], -0.622 (inactive); under setting [7], 0.193 (inactive). Further, the cell count runs as follows: under setting [5], 6230; under setting [6], 6560; under setting [7], 4370.
In the case of `COc1cc2nc(N3CCCN(C)CC3)nc(NC3CCN(Cc4ccccc4)CC3)c2cc1OC`, the z-score was -0.382 (inactive) and the cell count is 5260. For the same molecule, under setting [1], the z-score is -0.481 (inactive) and the cell count turned out to be 6510. Moreover, under setting [2], the z-score is -0.471 (inactive) and the cell count was determined as 6560. Also, under setting [3], the z-score was 0.298 (inactive) and the cell count came out at 5890. Further, under setting [4], the z-score was 10.9 (active) and the cell count was 2180.
With `CCCCCC(=O)CC[C@H]1C(=O)C=C[C@@H]1C/C=C\CCCC(=O)O`, the z-score was 1.09 (inactive) and the cell count came to 5090.
`CC(C)(C)OC(=O)N1CCC(OC2CCNCC2)CC1`: the z-score under setting [5] was 0.0198 (inactive), the z-score under setting [6] was 0.196 (inactive), the z-score under setting [7] was 0.447 (inactive) and the z-score under setting [4] was 0.428 (inactive). Further, the cell count was determined as 4690 under setting [5], 4710 under setting [6], 4640 under setting [7] and 4420 under setting [4].
For the molecule `Cc1cc(CS(=O)(=O)c2ccccc2)cc(OCc2ccc(CN3CCCC3CO)cc2)c1` (configuration not stated), the z-score runs as follows: under setting [1], -0.0615 (inactive); under setting [2], -0.164 (inactive); under setting [3], -0.0708 (inactive); under setting [4], -0.221 (inactive). In addition, the cell count runs as follows: under setting [1], 5870; under setting [2], 5750; under setting [3], 5420; under setting [4], 5130.
Consider `CCCCCCCCCCCCC/C=C/[C@@H](O)[C@H](CO)NC(=O)CCCCC`, for which the z-score was -0.258 (inactive) and the cell count came to 5330.
Consider `CC(/C=C/C(=O)NO)=C\[C@@H](C)C(=O)c1ccc(N(C)C)cc1`, for which the outcome was “inactive; censored for cell count”.
